Reference: ChEMBL document CHEMBL4513135, “CO-ADD screening of IQOG CSIS (Spain) compounds”
Results with a measured potency or affinity are listed apart.

system: Staphylococcus aureus; conditions: Concentration 32 ug.mL-1; ASSAY_TEST Inhibition of Bacterial Growth; detection method Absorption (OD600); MEDIA CAMHB; plate type 384well; NBS; CORNING #3640; time 18 hr

Q: With N#Cc1c(N)nc(S)c(C#N)c1-c1ccccc1 as the molecule, how does the Inhibition read?
A: 14.03%

Q: For COc1cccc(C2C(C#N)=C(N)Oc3c2ccc2ccccc32)c1 (stereo not given), which Inhibition is on record?
A: 23.52%

Q: For Cc1ccc(S(=O)(=O)N[C@H]2CC[C@H](O)CC2)cc1, which Inhibition is on record?
A: 22.82%

Q: For N#Cc1c(N)nc(Cl)c(C#N)c1-c1ccccc1, which Inhibition is on record?
A: 17.3%

Q: With COc1cccc(C=C2N=C(c3ccccc3)OC2=O)c1OC(C)=O as the molecule, how does the Inhibition read?
A: 5.66%

Q: For C#CCN(C)Cc1cc2cc(OCCCCC3CCN(Cc4ccccc4)CC3)ccc2n1C, which Inhibition is on record?
A: 38.42%

Q: With C#CCN(Cc1ccccc1)c1nc(N)c(C#N)c(-c2ccccc2)c1C#N as the molecule, how does the Inhibition read?
A: 11.64%

Q: How did the Inhibition turn out when NOC(=O)C1CCN(Cc2ccccc2)CC1 was run?
A: 21.2%

Q: For COc1ccc2c(ccn2C)c1, which Inhibition is on record?
A: 6.16%

Q: Which Inhibition does the source give for C#CCN(C)Cc1cc2cc(OCCCC3CCN(Cc4ccc(OC)c5ncccc45)CC3)ccc2n1C here?
A: 8.98%

Q: How did the Inhibition turn out when CCOC(=O)c1c(C)nc(NCC2CCN(Cc3ccccc3)CC2)c(C#N)c1-c1ccccc1 was run?
A: 24.62%

Q: With Cc1cnc(NC(=O)OC(C)(C)C)c(Br)c1 as the molecule, how does the Inhibition read?
A: 34.57%

Q: For COc1ccccc1[C@H]1c2c(ccc3ccccc23)O/C(=N\Br)[C@@]1(Br)C#N, which Inhibition is on record?
A: 33.19%

Q: For O=C1OC(c2ccc([N+](=O)[O-])cc2)=NC1=Cc1ccccc1, which Inhibition is on record?
A: 12.67%

Q: How did the Inhibition turn out when CC1(C)OC(=O)C(=Cc2ccc([N+](=O)[O-])cc2)C(=O)O1 was run?
A: 28.78%

Q: How did the Inhibition turn out when C=C1CN(C)c2c(C#N)c(-c3ccccc3)c(C#N)c(=O)n21 was run?
A: 8.64%

Q: With Nc1nc(N)c(C=O)c(-c2ccccc2)c1C=O as the molecule, how does the Inhibition read?
A: 3.38%

Q: With O=C(N/N=C/c1c[nH]c2ccccc12)c1ccc(Cl)cc1 as the molecule, how does the Inhibition read?
A: 3.32%

Q: O=C1NC(=S)N/C1=C\c1ccccc1 was tested. Which Inhibition did it give?
A: 13.95%

Q: Which Inhibition does the source give for CCCC(=O)NCc1c(-c2ccc(Cl)cc2)nc2ccccn12 here?
A: 11.89%

Q: With CC(=O)CCc1c[nH]c2ccccc12 as the molecule, how does the Inhibition read?
A: 10.48%

Q: With C=C=CCN(C)Cc1cc2ccccc2n1C.O=C(O)C(=O)O as the molecule, how does the Inhibition read?
A: 31.58%

Q: For CCOC(=O)c1c(C)nc(NC2CCN(Cc3ccccc3)CC2)c(C#N)c1-c1ccccc1, which Inhibition is on record?
A: 43.62%

Q: How did the Inhibition turn out when C#CCNc1ncccn1 was run?
A: 40.44%

Q: How did the Inhibition turn out when Cc1[nH]c2ccc(OCc3ccccc3)cc2c1C(=O)NN was run?
A: 3.15%

Q: Which Inhibition does the source give for CC1=NC(=Cc2ccccc2)C(=O)S1 here?
A: 13.03%

Q: For CC#CCN(Cc1ccccc1)c1nc(N)c(C#N)cc1C#N, which Inhibition is on record?
A: 14.89%

Q: With N#CC1=C(Cl)Oc2c(ccc3ccccc23)C1c1cccc([N+](=O)[O-])c1 (stereo not given) as the molecule, how does the Inhibition read?
A: 9.83%

Q: For NC1(C(=O)O)CC1c1ccc2c(c1)OCO2 (stereo not given), which Inhibition is on record?
A: -7.05%

Q: N#Cc1c(NC2CCC(Cc3ccccc3)CC2)nc(NC2CCN(Cc3ccccc3)CC2)c(C#N)c1-c1ccccc1 (stereo not given) was tested. Which Inhibition did it give?
A: 4.21%

Q: Which Inhibition does the source give for Cc1ccc2nc(Cl)c(/C=N/NCc3ccccc3)cc2c1 here?
A: 26.2%

Q: For Cc1ccc(C(O)SNNc2ncnc3c2cnn3-c2ccccc2)cc1 (stereo not given), which Inhibition is on record?
A: 13.51%

Q: N#Cc1c(N)nc(NCCC2CCN(Cc3ccccc3)CC2)c(C#N)c1-c1ccccc1 was tested. Which Inhibition did it give?
A: 34.16%

Q: Which Inhibition does the source give for N#CC1=C(N)Oc2ccc3ccccc3c2C1c1cccc([N+](=O)[O-])c1 (stereo not given) here?
A: 31.47%

Q: How did the Inhibition turn out when O=C(Cc1ccccc1)N/N=C/c1c[nH]c2ccccc12 was run?
A: 9.24%

Q: N#CC1=C(N)Oc2c(ccc3ccccc23)C1c1ccccc1 (stereo not given) was tested. Which Inhibition did it give?
A: 23.38%

Q: For N#CC1(Br)C(=NBr)Oc2ccc3ccccc3c2C1c1cccc([N+](=O)[O-])c1 (stereo not given), which Inhibition is on record?
A: 29.27%

Q: With CSC1=NC(=Cc2ccccc2)C(=O)N1C as the molecule, how does the Inhibition read?
A: 5.89%

Q: Which Inhibition does the source give for CCOC(=O)c1cc(C#N)c(N)nc1C here?
A: 8.2%

Q: How did the Inhibition turn out when COc1ccc(C2c3ccc4ccccc4c3OC(=NBr)C2(Br)C#N)cc1 (stereo not given) was run?
A: 25.41%

system: Escherichia coli; conditions: Concentration 32 ug.mL-1; ASSAY_TEST Inhibition of Bacterial Growth; detection method Absorption (OD600); MEDIA CAMHB; plate type 384well; NBS; CORNING #3640; time 18 hr

Q: How did the Inhibition turn out when N#Cc1c(N)nc(S)c(C#N)c1-c1ccccc1 was run?
A: 9.92%

Q: With COc1cccc(C2C(C#N)=C(N)Oc3c2ccc2ccccc32)c1 (stereo not given) as the molecule, how does the Inhibition read?
A: -8.01%

Q: With Cc1ccc(S(=O)(=O)N[C@H]2CC[C@H](O)CC2)cc1 as the molecule, how does the Inhibition read?
A: -6.91%

Q: For N#Cc1c(N)nc(Cl)c(C#N)c1-c1ccccc1, which Inhibition is on record?
A: 12.56%

Q: With COc1cccc(C=C2N=C(c3ccccc3)OC2=O)c1OC(C)=O as the molecule, how does the Inhibition read?
A: 4.51%

Q: With C#CCN(C)Cc1cc2cc(OCCCCC3CCN(Cc4ccccc4)CC3)ccc2n1C as the molecule, how does the Inhibition read?
A: -8.55%

Q: C#CCN(Cc1ccccc1)c1nc(N)c(C#N)c(-c2ccccc2)c1C#N was tested. Which Inhibition did it give?
A: -2.54%

Q: How did the Inhibition turn out when NOC(=O)C1CCN(Cc2ccccc2)CC1 was run?
A: 1.52%

Q: COc1ccc2c(ccn2C)c1 was tested. Which Inhibition did it give?
A: 8.07%

Q: How did the Inhibition turn out when C#CCN(C)Cc1cc2cc(OCCCC3CCN(Cc4ccc(OC)c5ncccc45)CC3)ccc2n1C was run?
A: -14.67%

Q: With CCOC(=O)c1c(C)nc(NCC2CCN(Cc3ccccc3)CC2)c(C#N)c1-c1ccccc1 as the molecule, how does the Inhibition read?
A: -10.38%

Q: How did the Inhibition turn out when Cc1cnc(NC(=O)OC(C)(C)C)c(Br)c1 was run?
A: -15.12%

Q: COc1ccccc1[C@H]1c2c(ccc3ccccc23)O/C(=N\Br)[C@@]1(Br)C#N was tested. Which Inhibition did it give?
A: 14.2%

Q: With O=C1OC(c2ccc([N+](=O)[O-])cc2)=NC1=Cc1ccccc1 as the molecule, how does the Inhibition read?
A: 13.11%

Q: Which Inhibition does the source give for CC1(C)OC(=O)C(=Cc2ccc([N+](=O)[O-])cc2)C(=O)O1 here?
A: 10.5%

Q: C=C1CN(C)c2c(C#N)c(-c3ccccc3)c(C#N)c(=O)n21 was tested. Which Inhibition did it give?
A: -1.97%

Q: Which Inhibition does the source give for Nc1nc(N)c(C=O)c(-c2ccccc2)c1C=O here?
A: 16.24%

Q: Which Inhibition does the source give for O=C(N/N=C/c1c[nH]c2ccccc12)c1ccc(Cl)cc1 here?
A: 9.43%

Q: With O=C1NC(=S)N/C1=C\c1ccccc1 as the molecule, how does the Inhibition read?
A: 8.87%

Q: With CCCC(=O)NCc1c(-c2ccc(Cl)cc2)nc2ccccn12 as the molecule, how does the Inhibition read?
A: 8.99%

Q: How did the Inhibition turn out when CC(=O)CCc1c[nH]c2ccccc12 was run?
A: 10.88%

Q: C=C=CCN(C)Cc1cc2ccccc2n1C.O=C(O)C(=O)O was tested. Which Inhibition did it give?
A: -19.52%

Q: How did the Inhibition turn out when CCOC(=O)c1c(C)nc(NC2CCN(Cc3ccccc3)CC2)c(C#N)c1-c1ccccc1 was run?
A: -5.95%

Q: C#CCNc1ncccn1 was tested. Which Inhibition did it give?
A: -0.02%

Q: Cc1[nH]c2ccc(OCc3ccccc3)cc2c1C(=O)NN was tested. Which Inhibition did it give?
A: -5.77%

Q: How did the Inhibition turn out when CC1=NC(=Cc2ccccc2)C(=O)S1 was run?
A: 9.12%

Q: For CC#CCN(Cc1ccccc1)c1nc(N)c(C#N)cc1C#N, which Inhibition is on record?
A: -4.77%

Q: How did the Inhibition turn out when N#CC1=C(Cl)Oc2c(ccc3ccccc23)C1c1cccc([N+](=O)[O-])c1 (stereo not given) was run?
A: -16.88%

Q: How did the Inhibition turn out when NC1(C(=O)O)CC1c1ccc2c(c1)OCO2 (stereo not given) was run?
A: -7.79%

Q: How did the Inhibition turn out when N#Cc1c(NC2CCC(Cc3ccccc3)CC2)nc(NC2CCN(Cc3ccccc3)CC2)c(C#N)c1-c1ccccc1 (stereo not given) was run?
A: -8.77%

Q: Cc1ccc2nc(Cl)c(/C=N/NCc3ccccc3)cc2c1 was tested. Which Inhibition did it give?
A: 22.89%

Q: For Cc1ccc(C(O)SNNc2ncnc3c2cnn3-c2ccccc2)cc1 (stereo not given), which Inhibition is on record?
A: 11.76%

Q: N#Cc1c(N)nc(NCCC2CCN(Cc3ccccc3)CC2)c(C#N)c1-c1ccccc1 was tested. Which Inhibition did it give?
A: -9%

Q: How did the Inhibition turn out when N#CC1=C(N)Oc2ccc3ccccc3c2C1c1cccc([N+](=O)[O-])c1 (stereo not given) was run?
A: -6.29%

Q: Which Inhibition does the source give for O=C(Cc1ccccc1)N/N=C/c1c[nH]c2ccccc12 here?
A: 17.46%

Q: How did the Inhibition turn out when N#CC1=C(N)Oc2c(ccc3ccccc23)C1c1ccccc1 (stereo not given) was run?
A: -4.89%

Q: N#CC1(Br)C(=NBr)Oc2ccc3ccccc3c2C1c1cccc([N+](=O)[O-])c1 (stereo not given) was tested. Which Inhibition did it give?
A: -20.79%

Q: Which Inhibition does the source give for CSC1=NC(=Cc2ccccc2)C(=O)N1C here?
A: 10.03%

Q: How did the Inhibition turn out when CCOC(=O)c1cc(C#N)c(N)nc1C was run?
A: -11.35%

Q: With COc1ccc(C2c3ccc4ccccc4c3OC(=NBr)C2(Br)C#N)cc1 (stereo not given) as the molecule, how does the Inhibition read?
A: -8.93%
